Measured values reported in PubChem BioAssay (NCI).
The panel holds about 79,000 compounds, 15% with a hit somewhere; the sample as a whole holds those more often. A number with no mark means an inactive call. Rule as the data show it: active = growth inhibition above about 70%; inactive = the rest.

Assay: NCI Yeast Anticancer Drug Screen. Data for the rad50 strain (AID 155);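 also: 0% = growth of vehicle-only cultures of the same strain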
Settings: S. cerevisiae rad50 strain growth inhibition; at 50.0 µM; active compounds read high
How it was run: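 Genetically altered yeast (DNA repair pathway); compound treatment; growth inhibition vs vehicle ctrl.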

Structure (SMILES) | growth inhibition
CCCCCCCCCCCCCCCCCCCCOC1OC(COC(C)=O)C(OC(C)=O)C(OC(C)=O)C1OC(C)=O (stereo unspecified) | -21.3%
O=C1/C(=C/c2ccc(Cl)cc2)CCC1CCN1CCOCC1 (stereo unspecified) | 46.9%
Nc1ccc2c(c1)NCC2 | -27.6%
N#CCCN(C1=NN(C(=O)CC(=O)Nc2cccc(Cl)c2)C(c2ccccc2)C1)c1ccccc1Cl (stereo unspecified) | 8.2%
COC1=NCc2ccccc2-c2ccccc21 | -16.1%
CNc1nnnn1C1OC(CO)C(O)C1O (stereo unspecified) | -2.15%
Cc1cc(C(=O)NN)no1 | -4.75%
Cn1c(=O)c2c(nc(CCCCCCCCc3nc4c(c(=O)n(C)c(=O)n4C)n3C)n2C)n(C)c1=O | -7.5%
S=C1Cc2c([nH]c3ccccc23)-c2ccccc2N1 | -11.1%
CCC1OC(=O)CC(O)C(C)C(OC2OC(C)CC(N(C)C)C2O)C(CC=O)CC(C)C(=O)/C=C/C2(C)OC2C1C (stereo unspecified) | -6.9%
CC(C)CCC(=O)OC/C(=N\Nc1ccc([N+](=O)[O-])cc1[N+](=O)[O-])c1ccc(-c2ccccc2)cc1 | -17.7%
CC(O)CN1CCCC1 (stereo unspecified) | 5.75%
COc1cc(CC2C(=O)OCC2C2(c3ccc4c(c3)OCO4)SCCCS2)cc(OC)c1OC (stereo unspecified) | 10.4%
O=C1CN(C(=O)Nc2ccccc2)c2ccccc2N1 | 26.6%
COc1cc(CCl)c(OC)cc1Cl | 8.6%
CN(C)CCCN1c2ccccc2Sc2cnccc21 | 7.6%
